Compound activity: PubChem BioAssay, National Center for Advancing Translational Sciences (NCATS)
RORgamma inh = blocks mouse ROR gamma transcriptional activity; P51450; Drosophila S2 Gal4-RORgamma UAS-luciferase reporter, 20 h; Potency, µM (doses to about 53.6 µM), inactives show at the top dose activity change, negative = inhibition, usual class: inhibitors; 5.4% of 310,000 active; AID 2551; further: nearly all actives have a fitted effect of over 60% in size
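Compounds are pin-transferred onto Drosophila Schneider cells expressing a copper-inducible Gal4–ROR gamma transactivation domain fusion. After 1 hr, copper sulfate is added to 700 uM final; luciferase is read 20 hr later.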
Gal4-VP16 FLuc = counter-screen for ROR gamma inhibitors: Gal4-VP16 reporter; Drosophila S2 Gal4-VP16 UAS-luciferase, luminescence, 20 h; Potency, µM (series often up to 53.6 µM), inactives show top-dose activity, negative = inhibition, hits mostly inhibitors; 3.5% of 310,000 active; AID 2546;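 further: Gal4-VP16 expression switched on by copper sulfate through the metallothionein promoter; nearly all actives have a fitted effect of over 50% in size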
ALDH1A1 block = inhibitors of human aldehyde dehydrogenase 1A1; P00352; 7.3% of 220,000 active; Potency, µM (titrated, usually from 75.3 µM), for inactives: top-dose activity, negative = inhibition, usual class: inhibitors; Purified ALDH1A1, NADH fluorescence, propionaldehyde substrate; active means well fitted inhibition curve with a large enough effect, not every such curve was filed as active; inconclusive means small, poorly fitted or top-dose-only effect, or another doubt; inactive means no such curve, though single readings can be large or run the other way;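 further: plate controls were no enzyme wells and a reference inhibitor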
Target sequence (P00352 whole entry, looked up): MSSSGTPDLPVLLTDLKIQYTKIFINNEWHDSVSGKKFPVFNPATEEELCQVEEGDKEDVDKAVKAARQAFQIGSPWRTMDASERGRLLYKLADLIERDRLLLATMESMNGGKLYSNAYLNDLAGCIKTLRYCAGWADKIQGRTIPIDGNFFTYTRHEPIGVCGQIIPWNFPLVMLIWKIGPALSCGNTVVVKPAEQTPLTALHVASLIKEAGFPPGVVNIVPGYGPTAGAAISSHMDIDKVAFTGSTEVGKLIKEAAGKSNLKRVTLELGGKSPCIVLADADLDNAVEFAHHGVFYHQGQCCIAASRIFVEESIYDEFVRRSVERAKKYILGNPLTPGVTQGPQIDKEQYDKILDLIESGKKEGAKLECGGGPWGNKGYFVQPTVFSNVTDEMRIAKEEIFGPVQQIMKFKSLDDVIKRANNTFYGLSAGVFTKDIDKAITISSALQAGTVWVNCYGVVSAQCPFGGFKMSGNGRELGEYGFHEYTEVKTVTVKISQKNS
Sfp inh = blocks B. subtilis Sfp PPTase activity; Biochemical Sfp PPTase activity, qHTS; Potency, µM, for the others: largest response in the series, negative = inhibition, actives largely listed as inhibitors; 3.5% of 310,000 active;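 further: the enzyme is Sfp with the accession as filed and its product quenches rhodamine fluorescence; 0% = enzyme reaction without inhibitor and -100% = no enzyme wells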
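With Hepes-Na pH 7.6 buffer containing 10 mM MgCl2, Sfp (15 nM) modified BHQ-2-YbbR (12.5 uM) using rhodamine-CoA (5 uM). Two reads 30 minutes apart at 525/598 nm yielded each well's rate.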
PLK1 PBD block = blocks phosphopeptide binding to human PLK1 polo-box domain | AID 720504 | Plk1 PBD binding of FITC phosphopeptide, fluorescence polarization | P53350 | Potency, µM, for inactives: max response, negative = inhibition, hits mostly inhibitors | 2.8% of 360,000 active; further: series mostly up to about 57 µM; nearly all actives have a fitted effect of over 65% in size
Active calls of the source: *; ? = inconclusive; nt = no result shown; [ ] = dose if it differs, or a comment. Sampled rows, rich in hits. Any-hit rate of the full collection: about 12%. Unless noted, the call rests on the fitted dose curve; in most records, active means well fitted curve in the direction sought with a large enough effect; inconclusive means small, poorly fitted or top-dose-only effect, or another doubt; inactive means no such curve, though single readings can be large; an effect the other way counts as inactive or inconclusive. Unless noted, on the % scale 0 is the no-effect control and ±100 the full control effect; potency means the concentration at half of the fitted maximal effect.

SMILES	RORgamma inh	Gal4-VP16 FLuc	ALDH1A1 block	Sfp inh	PLK1 PBD block
CCCCCCCCCCCCCCCC(=O)OCC(COP(=O)(O)OCC[N+](C)(C)C)OC(=O)CCCCCCCCCCCCCCC (centres undefined)	-2.1%	7.5%	nt	0.9%	nt
Cc1cccc(/C=N/NC(=O)c2ccncc2)n1	-16.2%	0.5%	nt	-7.8%	-1.1%
CCOC(=O)C1=C(C)NC(=S)N(C(C)=O)C1c1ccccc1 (centres undefined)	?	?	25.1µM*	1.5%	-8.3%
O=S(=O)(c1ccccc1)N1CCC[C@@]2(CCN(c3ccncc3)C2)C1	-15.3%	-6.7%	5.3%	19.3%	nt
COc1ccccc1-c1nc2s/c(=C\c3cccs3)c(=O)n2n1	?	-2.5%	-12.7%	-11.5%	-29.9%
Cc1ccc(NC(=S)NNc2ncc(C(F)(F)F)cc2Cl)cc1	12.6µM*	11.2µM*	10µM*	12.9%	-22.8%
O=C(N/N=C/c1ccc(N2CCOCC2)o1)c1cccc(F)c1	11.2µM*	12.6µM*	?	8.91µM*	-16.2%
CS(=O)(=O)c1ccc(C(=O)Nc2ccc(N3CCOCC3)cc2)c(Cl)c1	27.8%	-2.1%	14.4%	21.6%	-8.2%
O=C(NCCO)c1cc2cc(Cl)cc(Cl)c2oc1=O	8.0%	-3.0%[10 µM]	?	35.5µM*	13.4µM*
O=S(=O)(Nc1ncnc2sc3c(c12)CCC3)c1ccc2ccccc2c1	-20.6%	-7.1%	?	16.3%	33.6µM*
Cc1ccc2c(c1)-c1nc3ccccc3cc1C2=NC1CCCCC1	-2.0%	?	-1.0%	-11.4%	2.4%
CC(C)(C)C(=O)Nc1ccc(/C=C/C(=O)c2ccco2)cc1	10µM*	-9.8%	nt	-1.4%	-12.7%
O=C(O)Cn1c(=O)c(-c2ccccc2)nc2ccccc21	2.2%	5.7%	nt	10.5%	1.0%
Cc1cc2ccccc2c(=O)n1CC(=O)NCCC1=CCCCC1	12.8%	-27.0%	25.1µM*	-4.5%	2.7%
C[C@@H]1C2CC(C/C2=N\NC(=O)c2ccncc2)C1(C)C (some centres undefined)	7.94µM*	12.6µM*	nt	7.8%	-6.8%
Cc1ccc(Cc2c(-c3cccc(Cl)c3)nc3c4ccccc4ccn23)cc1	nt	nt	nt	nt	12.9%
O=C(c1ccc(-n2c(SCc3cc(F)ccc3F)nc3ccccc3c2=O)cc1)N1CCOCC1	37.1%	0.3%	35.5µM*	?	-13.6%
O=C(NC1CCCC1)C1C(c2ccc(C(F)(F)F)cc2)=Nc2ccccc2N1C(=O)c1cc2ccccc2[nH]1 (centres undefined)	nt	nt	nt	nt	-2.1%
Cc1oc(-c2cccs2)nc1CS(=O)CC(=O)NC1CCCCCC1 (centres undefined)	-17.2%	8.8%	?	-18.8%	21.2µM*
COc1ccc(CCNC(=O)c2cccc(S(=O)(=O)N3CCOCC3)c2)cc1OC	nt	nt	nt	nt	-5.7%
COc1cc2ccc(C=O)cc2cc1OC	nt	nt	nt	nt	-1.7%
O=C(C1=C(O)C(=O)N(CCCN2CCOCC2)C1c1ccncc1)c1cc2ccccc2o1 (centres undefined)	11.7%	-2.9%	14.1µM*	4.3%	nt
Cc1cc2c(NC(=O)CC(C)(C)CC(=O)O)cccc2nn1	8.9%	7.1%	nt	-9.5%	-10.8%
Cc1ccc(C2NC(=O)c3c(sc(C)c3C)N2)c(O)c1 (centres undefined)	?	11.0%	-13.7%	50.1µM*	?
Cc1ccc(C2CC(=O)C=C(NCC(C)C)C2)cc1 (centres undefined)	8.6%	-3.0%	-5.7%	13.9%	26.7µM*
SMILES	RORgamma inh	Gal4-VP16 FLuc	ALDH1A1 block	Sfp inh	PLK1 PBD block
O=[N+]([O-])c1ccc(-[n+]2ccc3ccccc3c2)c([N+](=O)[O-])c1	nt	nt	nt	nt	23.8µM*
O=C1NC2(CCCCC2)N=C1c1ccc(F)cc1	1.0%	10.0%	5.4%	14.7%	-2.5%
COc1ccc2nc(N/C(N)=N/C(=S)Nc3cccc(C)c3)nc(C)c2c1	3.55µM*	4.47µM*	?	-0.6%	-7.8%
COc1ccc(N2CCN(C(=O)CSc3nnc(C4CC4)n3C3CC3)CC2)cc1	nt	nt	nt	nt	-3.4%
Cc1ccc(NC(=O)CSc2ccc(Br)cc2)cc1S(=O)(=O)N1CCOCC1	nt	nt	nt	nt	11.9µM*
O=C(Nc1ccc2nc(-c3ccco3)[nH]c2c1)c1cccs1	?	-19.4%	7.08µM*	-12.3%	-12.9%
C=CCNC(=S)NCc1cccnc1	47.1%	-1.3%	7.9%	79.4µM*	-6.1%
Cn1c(=S)n(C)c2ccccc21	-44.7%	-1.0%	8.2%	13.0%	-0.6%
Cc1ccccc1N1CC(C(=O)Nc2nnc(SCC(=O)Nc3nccs3)s2)CC1=O (centres undefined)	11.4%	-1.0%	15.8µM*	?	-25.0%
COc1ccc(-n2nc(C(=O)c3cccs3)cc(-c3nc4ccccc4[nH]3)c2=N)cc1	3.16µM*	3.55µM*	?	25.6%	-7.9%
O=S(=O)(c1ccc(Cl)c(NC(=S)N/N=C/c2ccc(O)cc2)c1)N1CCOCC1	10µM*	6.31µM*	10µM*	11.6%	-14.9%
c1cc2c(cc1C1CCCCC1)c1c3n2CCN[C@H]3CCC1	?	?	?	5.62µM*	nt
CN(C)c1ccc(-n2cccc2/C=C/[N+](=O)[O-])cc1	11.2µM*	-6.4%[10 µM]	?	?	-25.7%
COc1cc(C=C2C(=O)c3ccccc3C2=O)ccc1O	-28.5%	23.7%	?	-8.6%	-17.7%
Cc1nn2c(NCCN3CCOCC3)c3c(nc2c1-c1ccccc1)CCCC3	1.58µM*	3.55µM*	nt	-13.6%	-1.3%
Cc1ccc(N=C2NC(=O)S/C2=C\c2ccco2)cc1	-28.2%	?	0.0%	35.5µM*	-20.3%
COc1ccc(C2CC(=O)N(C)c3ccccc3S2)cc1OC (centres undefined)	7.94µM*	?	10.1%	3.0%	0.2%
COc1ccc(S(=O)(=O)N(Cc2nc3ccccc3c(=O)[nH]2)C2CCCC2)cc1	?	12.6%	?	3.3%	-8.3%
CCCNC(=O)C1(C)CCCN(Cc2ccc(C(F)(F)F)cc2)C1 (centres undefined)	nt	nt	nt	nt	-1.6%
N#Cc1c(NC(=O)C2CC=CCC2C(=O)O)sc2c1CCCCCC2 (centres undefined)	?	-1.0%	?	5.1%	?
CCOC(=O)C1=C[C@@H](C2CCCCC2)N(S(=O)(=O)c2ccc([N+](=O)[O-])cc2)[C@H]1c1ccccc1	nt	nt	nt	nt	1.0%
O=C(N/N=C/C=C\c1ccc([N+](=O)[O-])cc1)c1cccnc1	5.62µM*	?	6.5%	11.9%	-18.7%
Cc1nn2c(NCc3ccccn3)c3c(nc2c1-c1ccccc1)CCC3	0.1µM*	0.562µM*	nt	-18.0%	-17.6%
CC(=O)c1cccc(NC(=O)COC(=O)Cc2ccc(Cl)cc2)c1	nt	nt	nt	nt	-2.0%
CCOC(=O)c1sc(NC(=O)CCN2CCC(C)CC2)c(C(=O)OCC)c1C	-37.3%	22.6%	2.51µM*	12.1%	-14.8%
COc1ccc(Cn2c(O)c(/C=N/NC(=O)c3cccnc3)c3ccccc3c2=O)cc1	6.31µM*	0.2%	?	17.6%	9.4%
CN(C)c1cccc2c(S(=O)(=O)NC(=O)[C@H]3O[C@@H](n4cnc5c(N)ncnc54)[C@H](O)[C@@H]3O)cccc12	nt	nt	nt	nt	-2.7%
CN1CCN(C(=O)c2cc(COc3c(F)cccc3F)on2)CC1c1ccccc1 (centres undefined)	7.08µM*	7.08µM*	?	10µM*	-17.0%
CC(C(=O)Nc1cc([N+](=O)[O-])ccc1Cl)N1CCN(c2ccc(O)cc2)CC1 (centres undefined)	-37.9%	-1.9%	7.08µM*	56.2µM*	-11.3%
